Hits are enriched below; roughly 3% of the tested compounds scored in any of these assays.
Bim-Mcl-1 – inhibitors of Bim peptide binding to Mcl-1, primary screen, biochemical, bead-based flow cytometry, multiplex. inhibition, % at 10 µM. hit rate 0.1% among 190,000. Bim peptide-Mcl-1 binding. AID 1009, 2008. Induced myeloid leukemia cell differentiation protein Mcl-1 (Homo sapiens), Q07820; in the data active means inhibition above about 40%;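 further: 0% = no compound tracer wells and 100% = peptide blocker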
Target sequence (Q07820 whole entry, looked up): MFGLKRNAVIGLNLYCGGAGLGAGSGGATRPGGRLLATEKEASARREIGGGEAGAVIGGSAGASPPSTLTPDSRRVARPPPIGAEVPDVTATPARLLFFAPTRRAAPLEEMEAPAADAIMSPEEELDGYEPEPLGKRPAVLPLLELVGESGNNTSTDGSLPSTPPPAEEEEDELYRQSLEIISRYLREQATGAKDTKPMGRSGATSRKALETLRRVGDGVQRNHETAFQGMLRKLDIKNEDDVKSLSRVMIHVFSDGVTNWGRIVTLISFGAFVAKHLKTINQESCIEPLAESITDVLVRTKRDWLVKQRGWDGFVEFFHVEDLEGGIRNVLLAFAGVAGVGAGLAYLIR
Mcl1 Noxa PPI – Mcl-1/Noxa binding inhibitors, primary screen, biochemical, TR-FRET, 1536-well; inhibition, % at 21.7 µM; AID 1022, 2008; Induced myeloid leukemia cell differentiation protein Mcl-1 (Homo sapiens), Q07820; TR-FRET Mcl-1/Noxa peptide binding, 2 h; hit rate 1.5% among 220,000;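 active means compounds that cut the protein-peptide binding signal by more than 50% relative to plate controls in a single-dose test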;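 further: His-tagged Mcl-1 with rhodamine Noxa BH3 peptide and terbium anti-His antibody; 0% = Mcl-1 plus Noxa peptide wells and 100% = peptide-only wells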
Mcl1 Bid PPI – Mcl-1/Bid binding inhibitors, primary screen, biochemical, TR-FRET, 1536-well; Induced myeloid leukemia cell differentiation protein Mcl-1 (Homo sapiens), Q07820; TR-FRET Mcl-1/Bid-Dy647 peptide binding; inhibition, % at 21.7 µM; hit rate 0.97% among 220,000; AID 1021, 2008;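 active means compounds that cut the binding signal by more than half at the single screening dose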;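 further: His-tagged Mcl-1 with europium anti-His antibody binding Bid BH3 peptide; 0% = Mcl-1 plus peptide wells and 100% = peptide-only wells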
14-3-3 Bad PPI – inhibitors of 14-3-3 zeta/Bad binding, primary screen, biochemical, TR-FRET, bovine 14-3-3 zeta. inhibition, % at 21.7 µM. AID 781, 2007. 14-3-3 protein zeta/delta (Bos taurus), P63103. hit rate 0.71% among 220,000. TR-FRET 14-3-3zeta/Dy647-pBad peptide displacement, 1 h;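 active means inhibition above about 70%, limit read from the data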;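 further: 0% = full 14-3-3 plus peptide FRET controls and 100% = background without 14-3-3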
Target sequence (P63103 whole entry, looked up): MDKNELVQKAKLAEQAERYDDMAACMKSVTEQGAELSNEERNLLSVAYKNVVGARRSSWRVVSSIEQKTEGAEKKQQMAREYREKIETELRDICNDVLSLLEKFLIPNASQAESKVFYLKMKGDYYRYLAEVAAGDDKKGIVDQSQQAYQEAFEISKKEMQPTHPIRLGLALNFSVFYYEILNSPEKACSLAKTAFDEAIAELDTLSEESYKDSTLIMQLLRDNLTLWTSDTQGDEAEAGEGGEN
Arbovirus inh – antivirals against arbovirus infection, primary screen, cell-based, full library, 10K replicate subset | arbovirus infection cell-based antiviral screen | inhibition, % at 10 µM | hit rate 0.37% among 200,000; in the data active means inhibition above about 30%
Numbers without * were called inactive; x = no result given; [ ] = dose if it differs, or a comment.

SMILES	Bim-Mcl-1	Mcl1 Noxa PPI	Mcl1 Bid PPI	14-3-3 Bad PPI	Arbovirus inh
O=C(CNC(=O)c1ccc(F)cc1)N/N=C/c1cc(Br)ccc1OC(=O)/C=C/c1ccco1	x	59*	-1	0	x
O=[N+]([O-])c1ccc(-c2cn(-c3ccccc3)c(=S)[nH]2)cc1	-7	34	-17	-2	-3
COc1cccc(C(=O)Nc2nc(-c3ccc(S(=O)(=O)N4CCOCC4)cc3)cs2)c1	0	-63	-7	-30	0
CCOC(=O)c1ccc(CNCc2ccc(C)cc2)cc1	-1	6	2	-1	8
CCN(CC)c1ccc(NC(=O)c2cncc(Br)c2)cc1	-4	58*	-5	3	0
COc1cc(C2C(C#N)=C(N)Oc3cc(O)ccc32)cc(OC)c1OC (centres undefined)	-2	21	60*	-10	-13
Cc1ccc(CSc2nc3ccccc3c(=O)[nH]2)cc1	-2	7	-49	71*	4
CC(C)(C)n1nnnc1C(c1ccc(F)cc1)N(Cc1ccc(F)cc1)Cc1ccco1 (centres undefined)	0	-17	-39	-8	-14
Cn1c(=O)n(C)c2cc(S(=O)(=O)O)ccc21	0	2	-4	74*	5
O=C(/C=C/c1ccc(Br)cc1)c1ccc(NC2=NCCCS2)cc1	0	49	8	6	-32
O=C(CN1CCCCC1)Nc1ccc(N2CCCCCC2)cc1	0	67*	28	43	-25
C/C(=N\NC(=O)c1cnccn1)c1ccc([N+](=O)[O-])cc1	x	3	4	-3	x
Cc1[nH]n(-c2ncc(-c3ccc(Cl)cc3)s2)c(=O)c1C(c1ccc(Cl)cc1)C(C#N)C#N (centres undefined)	1	92*	51*	-23	-34
COc1cccc(/C=C2\N=C(SC)SC2=O)c1OC	-2	10	-15	9	1
CCOC(=O)c1cc(-c2ccco2)nc2c1c(C)nn2-c1cccc(Cl)c1	0	78*	49	12	-1
N#C/C(=C\c1ccc(N2CCCC2)c([N+](=O)[O-])c1)c1nc2ccccc2[nH]1	-2	36	68*	19	-8
Clc1cccc(N2CCN(Cc3nc(-c4ccccc4)no3)CC2)c1	0	11	-27	-3	33*
Cc1cccc(Nc2sc(C(=O)c3cc4cc(Cl)ccc4o3)c(N)c2C#N)c1	x	68*	66*	67	x
CC(C)NC(=O)C1CCN(c2ccc(S(=O)(=O)N3CCOCC3)cc2Cl)CC1	x	-21	1	5	x
O=C(CNc1ccc2ccccc2c1)NNC1=NCCC1	-4	25	-20	-7	-22
C=CCN=c1scc(-c2ccc(F)cc2)n1/N=C/c1ccccn1	-3	14	-39	-7	1
Cc1ccccc1C(=O)OC1OC(=O)C(Cl)=C1N1CCOCC1 (centres undefined)	-1	4	-23	-17	-1
O=C(CC1S/C(=N/N=C/c2c[nH]c3ccccc23)NC1=O)Nc1ccccc1 (centres undefined)	-3	61*	56*	-8	-3
N#CC1(c2ccccc2)CCC(=O)N1c1ccccc1 (centres undefined)	x	8	-2	2	x
COc1ccc(C)cc1NC(=O)C1COc2ccccc2O1 (centres undefined)	-4	3	-15	-7	50*
SMILES	Bim-Mcl-1	Mcl1 Noxa PPI	Mcl1 Bid PPI	14-3-3 Bad PPI	Arbovirus inh
Cc1cccc(C2(c3cccc(C)c3)CC2C(=O)Nc2ccc([N+](=O)[O-])cc2O)c1 (centres undefined)	-4	14	-13	-15	-44
O=C(O)CC(CCc1ccccc1)OC1OC(CO)C(O)C(O)C1O (centres undefined)	x	92*	-60	19	x
Cc1ccc(C(=O)OC/C(O)=C(\C#N)c2nc3ccccc3[nH]2)cc1S(=O)(=O)N1CCOCC1	-2	-18	-28	-2	-5
Cc1ccc2occ(CN3CCN(Cc4ccccc4)CC3)c(=O)c2c1	-1	x	20	72*	4
Cc1c(NC(=O)OCCNC(=O)Nc2ccccc2)sc(=S)n1C	1	-8	-14	-5	5
CC(C)CCOc1ccc(/C=C2\CCn3c2nc2cc(C(=O)O)ccc2c3=O)cc1	0	78*	-22	41	38*
CCc1ccc(NC(=O)N(CCN2CCOCC2)Cc2ccc3c(c2)CCCN3CC)cc1	-7	74*	-69	-10	2
CC1CCN(CC(=O)NC(=O)NCc2ccccc2)CC1	-5	-1	3	1	-2
CC(=O)Nc1sc(N/N=C\c2cccc(Cl)c2)nc1-c1cccs1	-6	37	-10	-6	-18
Cc1cccc(NC(=O)Cn2c(O)c(N=NC(=O)c3ccccc3O)c3ccccc32)c1	-1	66*	66*	59	-2
Cc1ccc(CNC(=O)c2ccc3c(=O)[nH]c4c(C(=O)NCC5CCCO5)sc(=S)n4c3c2)cc1 (centres undefined)	0	74*	17	0	-2
COc1ccc(-c2csc(NS(=O)(=O)c3ccc([N+](=O)[O-])cc3)n2)cc1	19	23	-34	-11	11
COC(=O)c1sccc1NC(=O)c1c(C)noc1C	1	10	17	-3	7
O=[N+]([O-])c1ccccc1/C=C/C=N/n1c(-c2ccccc2)n[nH]c1=S	-3	73*	-33	7	11
COc1ccc(NC(=O)c2cc3cccc(OC)c3oc2=Nc2ccc(C(=O)O)cc2)cc1OC	-2	77*	-51	50	31*
CSc1ccccc1NC(=O)CO/N=C(\C)c1cc2ccccc2o1	0	1	-12	-18	38*
COC(=O)CSc1ncnc2c1sc1nc(-c3ccco3)c3c(c12)CC(C)(C)OC3	1	76*	-61	x	13
Cc1nnc(SCC(=O)Nc2ccc(Cl)cn2)s1	-1	10	-12	-6	-2
C=CCc1cccc(CNc2c(C)cc(C)cc2C)c1O	-3	7	-35	-1	10
O=C(O)c1cnn2c(-c3ccc(F)cc3)ccnc12	0	0	0	-4	-5
CCCC(c1nnnn1C(C)(C)CC)N1CCN(C2CCCC2)CC1 (centres undefined)	0	21	-9	73*	0
CCc1nc(NC(C)C)c2oc3ccccc3c2n1	-3	11	43	76*	0
CCCC(c1nnnn1C1CCCCC1)N1CCN(C2CCCC2)CC1 (centres undefined)	-3	12	51*	26	7
COc1ccc2oc(=O)c(-c3csc(Nc4ccc(O)cc4)n3)cc2c1	0	73*	40	17	-8
O=C(CSc1nc2nn(-c3ccccc3)c(=O)c-2c2n1CCCCC2)NCCc1ccccc1	0	55*	-12	-7	32*
COc1cccc(C(=O)N(Cc2ccccc2)Cc2cc3cc4c(cc3[nH]c2=O)OCCO4)c1	-1	10	-17	6	-16
CC(=O)NN1C(=O)c2ccc(Oc3cccc([N+](=O)[O-])c3)cc2C1=O	-1	13	8	0	1

From PubChem BioAssay
